Results published in the supplement of paper PMC10849652.
Of roughly 8,800 targets only a part is listed; those with a hit were picked by preference. About 0.5% of all pairs of compound and target were hits.

Key:
Experiment in all cases: log2 fold change, soluble protein after heating vs DMSO (PISA); higher = thermal stabilisation; K562 lysate, 10 uM; active = over 0.2 and 3.5 SD of the protein, either way, in both replicates (recomputed)
barasertib = compound: CCN(CCCOc1ccc2c(Nc3cc(CC(=O)Nc4cccc(F)c4)[nH]n3)ncnc2c1)CCOP(=O)(O)O [barasertib]
How it was run: (§1)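 Quantification was by TMTpro 16plex LC-MS/MS with equalised channel sums, applied to the supernatant after 21,000xg for 90 min. Samples were crude K562 extract at 1 mg/mL protein in PBS pH 7.4 with 1 mM MgCl2, treated with 10 μM compound for 30 min, heated for 3 min across 48°C-58°C, pooled and brought to 0.5% NP-40 at 4°C. Values are log-two fold changes in thermal stability relative to solvent controls, from duplicates.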

[1] = compound: CCn1c(C(=O)N(C2CC2)C2CC2)cc2c3c(ncn3C)c(Nc3cc(C)n(C)n3)nc21
How it was run: as §1

[2] = compound: CCn1cc(-c2ccnc3[nH]c(-c4cccc(CN(C)C)c4)cc23)c(-c2ccc(NC(=O)N(C)C)cc2)n1
How it was run: as §1

[3] = compound: CN1CCC(CNc2ccc3ncc(-c4cccc(OC(F)(F)F)c4)n3n2)CC1
How it was run: as §1

saracatinib = compound: CN1CCN(CCOc2cc(OC3CCOCC3)c3c(Nc4c(Cl)ccc5c4OCO5)ncnc3c2)CC1 [saracatinib]
How it was run: as §1

sotrastaurin = compound: CN1CCN(c2nc(C3=C(c4c[nH]c5ccccc45)C(=O)NC3=O)c3ccccc3n2)CC1 [sotrastaurin]
How it was run: as §1

alvocidib = compound: CN1CC[C@H](c2c(O)cc(O)c3c(=O)cc(-c4ccccc4Cl)oc23)[C@H](O)C1 [alvocidib]
How it was run: as §1

Tubastatin A = compound: CN1CCc2c(c3ccccc3n2Cc2ccc(C(=O)NO)cc2)C1 [Tubastatin A]
How it was run: as §1

[4] = compound: CNC(=O)C1=CC=CC=C1NC2=NC(=NC=C2Cl)NC3=C(C=C(C=C3)N4CCOCC4)OC
How it was run: as §1

[5] = compound: CNc1nc(-c2ccc3c(N)n[nH]c3c2)cc(N2C[C@@H](C(=O)NC3CCCCC3)CC[C@H]2C)n1
How it was run: as §1

alisertib = compound: COc1cc(Nc2ncc3c(n2)-c2ccc(Cl)cc2C(c2c(F)cccc2OC)=NC3)ccc1C(=O)O [alisertib]
How it was run: as §1

gefitinib = compound: COc1cc2ncnc(Nc3ccc(F)c(Cl)c3)c2cc1OCCCN1CCOCC1 [gefitinib]
How it was run: as §1

[6] = compound: CCCS(=O)(=O)Nc1ccc(F)c(C(=O)c2c[nH]c3ncc(Cl)cc23)c1F
How it was run: as §1

volasertib = compound: CC[C@@H]1C(=O)N(C)c2cnc(Nc3ccc(C(=O)N[C@H]4CC[C@H](N5CCN(CC6CC6)CC5)CC4)cc3OC)nc2N1C(C)C [volasertib]
How it was run: as §1

[7] = compound: COc1cc2nc(-c3cc(F)ccc3O)nc(N[C@@H]3CNC[C@H]3C(C)(C)O)c2cc1OC
How it was run: as §1

[8] = compound: CC[C@@H]1C(=O)N(C)c2cnc(Nc3ccc(C(=O)NC4CCN(C)CC4)cc3OC)nc2N1C1CCCC1
How it was run: as §1

encorafenib = compound: COC(=O)N[C@@H](C)CNc1nccc(-c2cn(C(C)C)nc2-c2cc(Cl)cc(NS(C)(=O)=O)c2F)n1 [encorafenib]
How it was run: as §1

[9] = compound: COC(=O)[C@H](CCSC)NC(=O)C1=C(C=C(C=C1)NC[C@H](CS)N)C2=CC=CC=C2
How it was run: as §1

vemurafenib = compound: CCCS(=O)(=O)Nc1ccc(F)c(C(=O)c2c[nH]c3ncc(-c4ccc(Cl)cc4)cc23)c1F [vemurafenib]
How it was run: as §1

defactinib = compound: CNC(=O)c1ccc(Nc2ncc(C(F)(F)F)c(NCc3nccnc3N(C)S(C)(=O)=O)n2)cc1 [defactinib]
How it was run: as §1

Measured: log2 fold change

SNAPC2 (UniProt Q13487)
inactive: barasertib -0.211 | [1] 0.04 | [2] 0.039 | [3] 0.048 | saracatinib 0.038 | sotrastaurin 0.154 | alvocidib -0.034 | Tubastatin A -0.117 | [4] -0.005 | [5] -0.175 | alisertib 0.014 | gefitinib -0.044

SHB (UniProt Q15464)
UniProt Q15464, sequence (Q15464 whole entry, looked up): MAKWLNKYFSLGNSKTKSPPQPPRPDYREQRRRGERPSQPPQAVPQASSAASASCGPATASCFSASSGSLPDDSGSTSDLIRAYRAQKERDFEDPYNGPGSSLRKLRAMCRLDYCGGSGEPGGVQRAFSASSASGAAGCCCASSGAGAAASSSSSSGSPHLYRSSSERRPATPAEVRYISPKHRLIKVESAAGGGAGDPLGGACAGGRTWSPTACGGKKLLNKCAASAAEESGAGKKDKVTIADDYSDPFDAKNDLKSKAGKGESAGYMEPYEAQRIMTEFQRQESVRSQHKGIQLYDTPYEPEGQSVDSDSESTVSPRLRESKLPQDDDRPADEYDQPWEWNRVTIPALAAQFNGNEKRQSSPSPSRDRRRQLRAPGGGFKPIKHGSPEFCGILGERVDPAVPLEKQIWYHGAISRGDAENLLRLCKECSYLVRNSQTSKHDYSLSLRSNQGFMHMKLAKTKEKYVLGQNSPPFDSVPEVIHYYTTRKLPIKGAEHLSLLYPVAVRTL
inactive: [6] -0.049 | volasertib 0.072 | [1] 0.113 | [2] -0.125 | [3] -0.162 | saracatinib 0.003 | sotrastaurin -0.003 | alvocidib -0.139 | Tubastatin A -0.108 | [4] 0.169 | [5] 0.067 | [7] 0.034

SLC12A6 isoform 2 (UniProt Q9UHW9)
inactive: [6] 0.009 | [8] 0.053 | volasertib -0.178 | [1] -0.021 | saracatinib 0.042 | sotrastaurin 0.057 | Tubastatin A -0.013 | [4] -0.149 | [5] -0.008 | encorafenib 0.031 | [9] 0.075 | [7] -0.106

TAF11 (UniProt Q15544)
UniProt Q15544, sequence (Q15544 whole entry, looked up): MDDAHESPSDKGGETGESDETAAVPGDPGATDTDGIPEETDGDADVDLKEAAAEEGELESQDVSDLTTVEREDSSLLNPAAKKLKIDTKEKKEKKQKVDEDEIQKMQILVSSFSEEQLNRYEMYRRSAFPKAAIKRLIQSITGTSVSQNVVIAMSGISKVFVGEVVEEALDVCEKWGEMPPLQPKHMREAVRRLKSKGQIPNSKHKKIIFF
active: [9] 0.398
inactive: vemurafenib -0.055 | [6] 0.166 | [8] 0.14 | volasertib 0.037 | [1] 0.086 | [2] -0.028 | [3] 0.086 | saracatinib -0.021 | sotrastaurin 0.026 | alvocidib -0.015 | Tubastatin A 0.014 | defactinib -0.151 | [5] 0.137 | encorafenib -0.155 | alisertib -0.053 | [7] 0.048 | gefitinib 0.064

STK38L (UniProt Q9Y2H1)
active: [4] 0.647
inactive: [8] -0.105 | [1] -0.047 | saracatinib -0.058 | sotrastaurin -0.01 | Tubastatin A -0.063 | [5] 0.06 | encorafenib -0.036 | [9] 0.193 | alisertib 0.06 | gefitinib -0.049

STAU1 isoform 3 (UniProt O95793)
UniProt O95793, sequence (O95793 whole entry, looked up): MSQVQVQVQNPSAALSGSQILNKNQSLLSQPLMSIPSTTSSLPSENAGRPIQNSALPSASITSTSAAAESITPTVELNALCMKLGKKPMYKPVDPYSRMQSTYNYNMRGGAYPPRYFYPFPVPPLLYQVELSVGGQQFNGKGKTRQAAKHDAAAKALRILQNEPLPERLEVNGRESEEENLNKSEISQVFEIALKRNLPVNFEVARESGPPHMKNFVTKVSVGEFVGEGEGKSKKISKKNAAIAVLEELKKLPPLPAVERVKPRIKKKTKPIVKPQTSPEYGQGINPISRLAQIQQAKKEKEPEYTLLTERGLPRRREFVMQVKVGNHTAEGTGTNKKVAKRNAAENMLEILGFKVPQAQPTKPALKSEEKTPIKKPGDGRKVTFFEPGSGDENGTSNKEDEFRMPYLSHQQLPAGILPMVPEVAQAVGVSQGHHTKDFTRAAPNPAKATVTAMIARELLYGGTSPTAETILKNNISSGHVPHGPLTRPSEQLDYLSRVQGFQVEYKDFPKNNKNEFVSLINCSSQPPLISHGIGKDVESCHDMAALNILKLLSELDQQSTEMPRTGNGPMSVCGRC
inactive: barasertib 0.014 | [2] -0.166 | [3] -0.016 | sotrastaurin 0.092 | alvocidib -0.06 | [4] -0.044 | alisertib -0.068 | gefitinib 0.03

SHC1 (UniProt P29353)
inactive: [2] -0.2 | [3] -0.114 | alvocidib 0.144

TARDBP (UniProt K7EN94)
inactive: vemurafenib 0.008 | [8] -0.039 | defactinib -0.197 | encorafenib 0.224 | [9] 0.04

SNIP1 (UniProt Q8TAD8)
inactive: alisertib -0.024 | gefitinib -0.015

SLC41A1 (UniProt Q8IVJ1)
inactive: [6] 0.021 | [8] 0.085 | volasertib -0.084 | [1] 0.035 | [2] 0.083 | [3] 0.06 | sotrastaurin 0.082 | alvocidib -0.213 | Tubastatin A 0.055 | [4] 0.043 | encorafenib 0.071 | [9] -0.031 | alisertib 0.024 | [7] 0.014 | gefitinib 0.153

SKP2 (UniProt Q13309)
inactive: vemurafenib 0.417 | [6] 0.093 | [8] 0.193 | volasertib 0.05 | [1] 0.025 | [2] 0.121 | [3] -0.008 | saracatinib -0.011 | sotrastaurin 0.032 | alvocidib -0.048 | Tubastatin A -0.077 | [4] 0.044 | defactinib 0.189 | [5] 0.03 | encorafenib -0.053 | [9] 0.085 | alisertib 0.01 | [7] 0.173 | gefitinib 0.058

SLCO4A1 (UniProt Q96BD0)
inactive: barasertib 0.037 | [2] -0.015 | [3] 0.042 | alvocidib -0.129 | alisertib -0.041 | gefitinib -0.001

SIN3B (UniProt O75182)
UniProt O75182, sequence (O75182 whole entry, looked up): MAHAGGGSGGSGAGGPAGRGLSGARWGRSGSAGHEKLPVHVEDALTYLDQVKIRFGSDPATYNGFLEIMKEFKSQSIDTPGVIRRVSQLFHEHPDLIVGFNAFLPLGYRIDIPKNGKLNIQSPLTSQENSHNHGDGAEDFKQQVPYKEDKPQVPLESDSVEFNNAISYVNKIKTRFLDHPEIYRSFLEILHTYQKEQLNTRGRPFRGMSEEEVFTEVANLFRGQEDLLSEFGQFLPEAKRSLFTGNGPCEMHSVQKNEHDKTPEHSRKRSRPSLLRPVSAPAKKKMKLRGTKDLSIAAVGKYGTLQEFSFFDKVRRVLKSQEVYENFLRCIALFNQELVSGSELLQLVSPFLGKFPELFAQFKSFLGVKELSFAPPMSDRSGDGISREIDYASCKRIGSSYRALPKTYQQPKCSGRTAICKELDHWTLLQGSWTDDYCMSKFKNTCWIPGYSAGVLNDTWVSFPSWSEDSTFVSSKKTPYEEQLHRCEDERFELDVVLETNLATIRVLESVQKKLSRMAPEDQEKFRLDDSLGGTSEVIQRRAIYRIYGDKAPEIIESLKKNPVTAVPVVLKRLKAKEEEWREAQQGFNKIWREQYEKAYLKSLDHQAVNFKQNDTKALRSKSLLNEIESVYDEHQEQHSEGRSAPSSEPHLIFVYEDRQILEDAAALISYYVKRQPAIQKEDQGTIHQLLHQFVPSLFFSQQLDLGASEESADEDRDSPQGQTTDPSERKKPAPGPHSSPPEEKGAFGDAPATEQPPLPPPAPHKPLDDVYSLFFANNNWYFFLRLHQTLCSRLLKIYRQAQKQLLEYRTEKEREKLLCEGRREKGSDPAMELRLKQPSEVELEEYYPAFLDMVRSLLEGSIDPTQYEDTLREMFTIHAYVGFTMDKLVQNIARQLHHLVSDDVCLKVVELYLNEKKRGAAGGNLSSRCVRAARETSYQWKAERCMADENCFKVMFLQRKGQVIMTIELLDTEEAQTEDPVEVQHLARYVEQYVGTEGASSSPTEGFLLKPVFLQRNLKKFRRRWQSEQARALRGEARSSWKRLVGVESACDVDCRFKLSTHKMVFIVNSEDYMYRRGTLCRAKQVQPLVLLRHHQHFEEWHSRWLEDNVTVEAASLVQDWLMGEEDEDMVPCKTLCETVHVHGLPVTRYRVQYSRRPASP
inactive: vemurafenib -0.042 | [8] -0.092 | [2] -0.061 | [3] 0.267 | sotrastaurin -0.099 | alvocidib -0.463 | defactinib 0.185 | encorafenib 0.12 | [9] 0.272 | alisertib -0.064 | gefitinib 0.793

SMC4 (UniProt C9JJ64)
inactive: barasertib 0.152

STAR (UniProt P49675)
UniProt P49675, sequence (P49675 whole entry, looked up): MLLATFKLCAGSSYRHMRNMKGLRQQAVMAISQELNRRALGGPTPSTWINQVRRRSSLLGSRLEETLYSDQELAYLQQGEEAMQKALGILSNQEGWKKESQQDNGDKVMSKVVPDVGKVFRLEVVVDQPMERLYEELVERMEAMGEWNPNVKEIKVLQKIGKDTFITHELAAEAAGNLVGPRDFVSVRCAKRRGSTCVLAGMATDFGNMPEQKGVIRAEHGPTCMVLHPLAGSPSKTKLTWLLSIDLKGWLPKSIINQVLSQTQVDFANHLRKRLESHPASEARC
active: Tubastatin A 0.448
inactive: vemurafenib 0.02 | [8] 0.074 | [1] 0.008 | [2] 0.043 | [3] -0.03 | saracatinib 0.006 | sotrastaurin 0.061 | alvocidib -0.024 | [4] 0.073 | defactinib 0.034 | [5] 0.005 | encorafenib -0.052 | [9] 0.063 | alisertib 0.133 | gefitinib -0.056

SLC39A13 (UniProt Q96H72)
inactive: [1] 0.035 | Tubastatin A -0.125 | [4] -0.058

SLU7 (UniProt O95391)
inactive: vemurafenib -0.043 | barasertib -0.07 | [8] 0.062 | [1] -0.004 | [2] -0.188 | [3] 0.166 | saracatinib 0.093 | sotrastaurin -0.027 | alvocidib -0.086 | Tubastatin A -0.042 | [4] -0.065 | defactinib 0.016 | [5] -0.006 | encorafenib 0.071 | [9] 0.021 | alisertib 0.002 | gefitinib 0.026

SNRPD2 (UniProt K7EJB5)
inactive: vemurafenib 0.061 | [6] -0.029 | [8] -0.085 | volasertib 0.026 | [1] 0.112 | saracatinib -0.049 | sotrastaurin 0.112 | Tubastatin A -0.001 | [4] -0.057 | defactinib -0.074 | [5] 0.054 | encorafenib -0.069 | [9] 0.047 | alisertib 0.103 | [7] 0.025 | gefitinib 0.107

STK17B (UniProt O94768)
inactive: [1] -0.451 | saracatinib -0.002 | sotrastaurin 0.057 | Tubastatin A -0.466 | [4] 0.082 | [5] 0.642 | alisertib 0.066 | gefitinib 0.094

SLC25A36 (UniProt Q96CQ1)
inactive: vemurafenib -0.272 | [6] 0.007 | [8] 0.113 | volasertib -0.045 | [1] 0.039 | [2] -0.016 | [3] 0.035 | saracatinib -0.001 | sotrastaurin -0.055 | alvocidib 0.024 | Tubastatin A -0.047 | [4] 0.048 | defactinib 0.068 | [5] 0.029 | encorafenib 0.041 | [9] 0 | alisertib 0.04 | [7] 0.049 | gefitinib 0.025

STK26 isoform 3 (UniProt Q9P289)
inactive: [8] 0.189 | saracatinib -0.046 | sotrastaurin -0.119 | [5] 0.058 | encorafenib 0.034 | [9] 0.001

SMIM1 (UniProt B2RUZ4)
UniProt B2RUZ4, sequence (B2RUZ4 whole entry, looked up): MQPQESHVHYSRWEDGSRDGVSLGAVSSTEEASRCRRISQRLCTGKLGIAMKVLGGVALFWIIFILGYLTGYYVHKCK
inactive: [6] 0.013 | barasertib 0.002 | [8] -0.108 | volasertib 0.026 | [1] -0.096 | [2] -0.036 | [3] -0.222 | sotrastaurin 0.088 | alvocidib -0.031 | Tubastatin A 0.123 | [4] 0.097 | encorafenib 0.226 | [9] -0.07 | alisertib -0.149 | [7] 0.022 | gefitinib -0.279

SMARCA4 isoform 4 (UniProt P51532)
UniProt P51532, sequence (P51532 whole entry, looked up): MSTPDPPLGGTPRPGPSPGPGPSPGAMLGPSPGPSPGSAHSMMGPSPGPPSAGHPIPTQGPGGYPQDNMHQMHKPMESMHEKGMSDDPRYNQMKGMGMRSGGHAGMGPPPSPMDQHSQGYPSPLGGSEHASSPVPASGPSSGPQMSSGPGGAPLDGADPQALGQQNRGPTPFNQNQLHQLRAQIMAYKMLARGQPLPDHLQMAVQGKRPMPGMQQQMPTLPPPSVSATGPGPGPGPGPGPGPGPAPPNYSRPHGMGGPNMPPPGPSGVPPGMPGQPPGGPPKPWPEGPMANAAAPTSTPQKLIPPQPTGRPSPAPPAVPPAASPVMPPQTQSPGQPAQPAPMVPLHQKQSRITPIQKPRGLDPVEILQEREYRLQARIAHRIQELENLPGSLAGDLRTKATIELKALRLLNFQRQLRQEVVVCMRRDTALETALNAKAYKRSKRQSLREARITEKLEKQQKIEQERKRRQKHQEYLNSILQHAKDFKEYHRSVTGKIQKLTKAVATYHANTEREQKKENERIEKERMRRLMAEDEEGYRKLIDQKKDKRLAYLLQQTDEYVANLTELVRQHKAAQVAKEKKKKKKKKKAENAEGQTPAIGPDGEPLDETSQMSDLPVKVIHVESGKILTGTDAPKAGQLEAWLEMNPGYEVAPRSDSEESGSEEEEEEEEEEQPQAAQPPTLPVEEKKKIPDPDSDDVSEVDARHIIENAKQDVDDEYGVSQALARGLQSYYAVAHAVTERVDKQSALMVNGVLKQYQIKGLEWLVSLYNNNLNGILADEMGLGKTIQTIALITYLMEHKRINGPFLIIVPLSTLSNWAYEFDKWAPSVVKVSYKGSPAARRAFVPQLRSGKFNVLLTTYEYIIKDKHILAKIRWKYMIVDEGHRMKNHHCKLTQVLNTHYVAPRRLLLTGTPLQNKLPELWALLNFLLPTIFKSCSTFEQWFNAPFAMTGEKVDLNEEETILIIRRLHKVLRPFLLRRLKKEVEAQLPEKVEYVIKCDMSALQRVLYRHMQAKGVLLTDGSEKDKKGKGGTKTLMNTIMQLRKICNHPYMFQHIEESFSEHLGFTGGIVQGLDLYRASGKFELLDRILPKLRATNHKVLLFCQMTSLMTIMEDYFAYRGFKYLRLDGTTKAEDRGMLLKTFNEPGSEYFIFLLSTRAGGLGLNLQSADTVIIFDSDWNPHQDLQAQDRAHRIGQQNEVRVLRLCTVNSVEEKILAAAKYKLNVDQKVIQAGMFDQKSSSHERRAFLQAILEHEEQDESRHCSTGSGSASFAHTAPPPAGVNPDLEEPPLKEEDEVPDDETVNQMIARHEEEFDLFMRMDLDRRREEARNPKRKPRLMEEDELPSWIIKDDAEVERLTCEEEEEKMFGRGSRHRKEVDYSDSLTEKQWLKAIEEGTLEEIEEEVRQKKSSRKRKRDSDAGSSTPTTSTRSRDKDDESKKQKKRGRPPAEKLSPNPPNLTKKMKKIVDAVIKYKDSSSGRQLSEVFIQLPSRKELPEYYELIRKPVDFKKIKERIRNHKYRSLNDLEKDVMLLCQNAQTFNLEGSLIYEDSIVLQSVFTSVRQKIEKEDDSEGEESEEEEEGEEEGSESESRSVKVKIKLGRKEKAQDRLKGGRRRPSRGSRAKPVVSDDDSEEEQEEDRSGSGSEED
inactive: [6] -0.047 | [8] 0.049 | volasertib 0.043 | [1] -0.192 | [2] -0.086 | [3] 0.057 | saracatinib 0.119 | sotrastaurin 0.325 | alvocidib 0.078 | Tubastatin A 0.106 | [4] -0.008 | [5] 0.024 | encorafenib -0.315 | [9] 0.04 | alisertib -0.046 | [7] -0.038 | gefitinib -0.116

SZT2 (UniProt Q5T011)
inactive: [6] -0.032 | barasertib 0.313 | [8] 0.293 | volasertib -0.095 | [1] 0.006 | [2] 0.035 | [3] 0.094 | saracatinib -0.073 | alvocidib -0.169 | Tubastatin A 0.012 | [4] -0.002 | [5] 0.109 | encorafenib -0.011 | [9] -0.105 | alisertib -0.193 | [7] -0.031 | gefitinib 0.094

SRC isoform 2 (UniProt P12931)
inactive: [6] 0.166 | barasertib 0.133 | [8] 0.045 | volasertib -0.039 | [1] -0.024 | [2] 0.184 | [3] -0.121 | alvocidib -0.035 | Tubastatin A 0.133 | [4] 0.118 | [5] -0.031 | encorafenib -0.171 | [9] 0.399 | [7] 0

SPAG1 (UniProt Q07617)
inactive: vemurafenib 0.041 | [6] 0.028 | barasertib 0.018 | volasertib -0.137 | [1] 0.083 | sotrastaurin -0.02 | Tubastatin A 0.071 | defactinib -0.014 | [7] -0.03

STK17A (UniProt Q9UEE5)
UniProt Q9UEE5, sequence (Q9UEE5 whole entry, looked up): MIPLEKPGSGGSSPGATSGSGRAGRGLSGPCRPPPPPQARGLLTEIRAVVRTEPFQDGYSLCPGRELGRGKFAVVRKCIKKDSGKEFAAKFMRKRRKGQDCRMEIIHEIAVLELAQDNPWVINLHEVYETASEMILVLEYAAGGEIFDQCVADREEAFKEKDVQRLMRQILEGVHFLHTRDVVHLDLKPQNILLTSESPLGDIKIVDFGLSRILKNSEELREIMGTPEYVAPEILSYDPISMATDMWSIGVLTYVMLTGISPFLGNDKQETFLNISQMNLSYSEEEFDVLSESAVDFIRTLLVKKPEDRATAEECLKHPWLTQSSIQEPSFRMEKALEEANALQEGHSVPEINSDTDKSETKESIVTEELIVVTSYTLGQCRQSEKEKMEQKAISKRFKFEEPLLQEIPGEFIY
inactive: [2] 0.164 | [3] -0.109 | alvocidib 0.182 | alisertib -0.291 | gefitinib -0.141

TAOK2 isoform 2 (UniProt Q9UL54)
inactive: alisertib -0.046 | gefitinib -0.202
